From PubChem BioAssay (NCI) come the findings set out here.

Common to all, as to assay: NCI-60 one-dose screen, 48 h (100 = growth as untreated, 0 = no growth, -100 = all killed)
Experiment [1] concerns SK-MEL-2 melanoma. Conditions: 10 µM unless noted.
In experiment [2] the test system is EKVX NSCLC. Particulars: 10 µM unless noted.
For experiment [3], the system named is SN12C renal. Conditions: 10 µM unless noted.
For experiment [4], the system named is UO-31 renal. Particulars: 10 µM unless noted.
Experiment [5] has as its system TK-10 renal. Conditions: 10 µM unless noted.
Experiment [6] relates to ACHN renal. Particulars: 10 µM unless noted.
Experiment [7] concerns CAKI-1 renal. Particulars: 10 µM unless noted.
Experiment [8] relates to A498 renal. Conditions: 10 µM.
Experiment [9] concerns HL-60(TB) leukemia. Particulars: 10 µM unless noted.
Experiment [10] deals with CCRF-CEM leukemia. Particulars: 10 µM unless noted.
Experiment [11] has as its system MOLT-4 leukemia. Conditions: 10 µM unless noted.
In experiment [12] the test system is SR leukemia. Particulars: 10 µM unless noted.
Experiment [13] concerns OVCAR-8 ovarian. Conditions: 10 µM unless noted.
The subject of experiment [14] is OVCAR-5 ovarian. Conditions: 10 µM unless noted.
In experiment [15] the test system is OVCAR-4 ovarian. Conditions: 10 µM unless noted.
Experiment [16] has as its system SK-OV-3 ovarian. Particulars: 10 µM unless noted.
Experiment [17] deals with IGROV1 ovarian. Particulars: 10 µM unless noted.
Experiment [18] relates to OVCAR-3 ovarian. Conditions: 10 µM unless noted.
For experiment [19], the system named is HS 578T breast. Conditions: 10 µM unless noted.
The subject of experiment [20] is RPMI-8226 leukemia. Conditions: 10 µM unless noted.

This is part of a sample that, as a whole, favours compounds with a hit. Of some 83,000 tested, about 20% had one in any assay.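 Negative percent growth values reflect cell death: -40 means 40% of the cells present at the start died, and -100 means all died.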 Values without a mark were called inactive. Activity calls are given as the source filed them. How the source made its calls: active means growth percent below 10; inactive means the rest.

For `COc1ccc(C/C(C)=C(\c2ccc(OCCN3CCOCC3)cc2)c2ccc(OC(=O)Cc3ccccc3)cc2)cc1`, the growth in experiment [1] was -80.6% (active); in experiment [2], 17.9%; in experiment [3], -73.7% (active); in [4] it was -84.6% (active); in experiment [5], -46.1% (active); in experiment [6], -3.31% (active). Further, the growth in experiment [7] was 7.71% (active); in [8] it was -90.5% (active); in [9], -59.3% (active); in experiment [10], -13.7% (active); in experiment [11], -14.5% (active); in experiment [12], -38.2% (active). The growth in experiment [13] was -1.48% (active); in experiment [14], 3.16% (active); in experiment [15], 4% (active); in experiment [16], 0.737% (active); in experiment [17], 1.9% (active); in [18], -93.4% (active). In addition, the growth in experiment [19] was -42.1% (active).
Take `O=C1CC2(CC3(Cl)C(Cl)=C(Cl)C2(Cl)C3(Cl)Cl)C(=O)O1` (stereo not given): the growth in experiment [1] is 121%; in experiment [2] it was 95.7%; in experiment [3] it was 107%; in experiment [4], 63.5%; in experiment [5] it was 98.7%; in experiment [6], 105%. Besides, the growth was 97.9% in experiment [7]; 98.9% in experiment [8]; 97.1% in [9]; 114% in experiment [10]; 96.5% in [11]; 105% in [20]. In addition, the growth in experiment [13] was 104%; in [14], 94.4%; in experiment [15], 116%; in experiment [16], 112%; in [18], 114%.
For the compound `CC12CCC3C(CCC4Cc5[nH]c6ccccc6c5CC43C)C1CCC2O` (stereo not given), the growth in [1] was 67.2%; in [2] it was 56.8%; in [3] it was 42.8%; in [4], 56.9%; in experiment [5] it was 57.3%; in experiment [6], 48.3%. Moreover, the growth was 45.1% in experiment [7]; 31.8% in experiment [8]; -32.9% (active) in experiment [9]; 8.61% (active) in [10]; 21.6% in experiment [11]; -20% (active) in [20]. The growth in [13] is 36.9%; in [14] it was 122%; in experiment [15], 51.8%; in experiment [16], 29.5%; in [17], 50.8%; in [18], -28.3% (active). The growth in experiment [19] is -8.19% (active).
On to `C[C@@]1(CCCCCCCCCc2ccc(O)cc2)C[C@]2(C)OC(=O)C[C@@H]2OO1`, for which the growth in experiment [1] is 117%; in experiment [2] it was 98.7%; in [3], 98.5%; in experiment [4] it was 16.7%; in [5], 112%; in [6], 65.5%. The growth in experiment [7] was 65.1%; in experiment [8] it was 104%; in experiment [9], 81%; in experiment [10], 75.4%; in [11] it was 78%; in experiment [20], 83%. The growth in experiment [13] was 94.5%; in [14], 94.7%; in experiment [15], 85.5%; in experiment [16], 122%; in experiment [17], -51.3% (active); in experiment [18], 126%. Also, the growth in [19] is 92.9%.
As for `CCCCCN(CCCCC)CC(O)c1cc(Cl)ccc1OC` (stereo not given), the growth in experiment [1] is 32.8%; in [2] it was 52.4%; in [3], 52.7%; in [4] it was 25.2%; in experiment [5] it was 73.1%; in experiment [6] it was 43.9%. Moreover, the growth in experiment [7] is 28.7%; in experiment [8] it was 37.4%; in experiment [9], 55.4%; in [11] it was 34.9%; in [20] it was 0.775% (active); in experiment [13], 63.1%. The growth in [14] is 53.7%; in experiment [15], 42.9%; in [16] it was 53.6%; in [17], 2.26% (active); in experiment [18] it was 28.6%; in experiment [19] it was 50.1%.
Regarding `C=CCCCN=C=S`, the growth was 56% in [1]; 92.7% in experiment [2]; 60.1% in [3]; 70% in [4]; 69.1% in experiment [5]; 77.9% in [6]. In addition, the growth in experiment [7] is 83.3%; in experiment [8], 76%; in [10], 50.1%; in [11] it was 40.7%; in experiment [12], 27%; in experiment [20], 49%. For the same compound, the growth in experiment [13] was 89.6%; in experiment [14], 86.9%; in experiment [15], 88.8%; in experiment [16] it was 70.7%; in experiment [18], 57.8%; in experiment [19], 98%.
Regarding `O=C1C=C2C(=CCOC2O)O1` (stereo not given), the growth in experiment [1] is 10.4%; in experiment [2], 103%; in experiment [3], 35.1%; in experiment [4] it was -11.6% (active); in experiment [5] it was -37.2% (active); in experiment [6], -18.7% (active). Also, the growth in experiment [7] is -13.2% (active); in [8], 107%; in [20], -19.1% (active); in experiment [13], -21.5% (active); in [14] it was 41.5%; in experiment [15], 25.4%. Further, the growth in [16] is 100%; in [17], 42.9%; in [18], -78.6% (active); in experiment [19] it was 50%.
For `COc1ccc(N(CC(=O)NCCC[Te]c2ccccc2)C(=O)CCSC2=C(C)C(=O)c3ccccc3C2=O)cc1`, the growth in experiment [1] was -49.6% (active); in [2] it was -2.22% (active); in experiment [3], -8.2% (active); in experiment [4], -29.3% (active); in experiment [5], 8.99% (active); in [6], -51.4% (active). Besides, the growth in experiment [7] was -25.5% (active); in [8], -32.2% (active); in experiment [20], -40.9% (active); in [14], -57.4% (active); in [15], 20.2%; in experiment [16], -55.6% (active). Also, the growth in [17] is -68.3% (active); in experiment [18], -40.4% (active); in [19], -10.3% (active).
Turning to `Oc1c(O)c(Cl)c(Cl)c(Cl)c1Cl`, the growth in experiment [1] is 39.1%; in [2], 36.6%; in [3], 31.6%; in [4] it was 3.66% (active); in experiment [5] it was 73.4%; in [6] it was 32.2%. Besides, the growth in experiment [7] is 81.7%; in experiment [8], 63.7%; in experiment [10] it was 35.3%; in experiment [11] it was 31.1%; in experiment [12], 24.3%; in experiment [20], 25.1%. Besides, the growth in experiment [13] is -4.12% (active); in experiment [14], 77.7%; in [15], 15.8%; in [16], 64%; in experiment [17], -33.3% (active); in [18] it was -11.7% (active). Besides, in experiment [19], the growth was 34.8%.
